SMILES strings stand for the structures. Results filed as inconclusive are left out. Where a call stands in place of a potency, no number is given. Calls of active or inactive are those of the source. Calls follow the shape of the dose curve; as a rule, active = well fitted cell-killing curve with a large enough effect in the repeat runs; inconclusive = weak or mixed curves, or effect the other way; inactive = flat fitted curve, though single readings scatter.

This assay can be described thus: qHTS assay to identify small molecule antagonists of the estrogen receptor alpha (ER-alpha) signaling pathway using the BG1 cell line in the presence of 0.1 nM 17-beta-estradiol - cell viability counter screen (AID 1259241). Also: nearly all actives have a fitted effect of over 40% in size. To be noted: VM7Luc4E2 (BG1) viability, CellTiter-Fluor protease, 22 h, 0.1 nM estradiol agonist added; series mostly up to 92.4 µM. An excerpt: National Center for Advancing Translational Sciences [NCATS]
NIH Chemical Genomics Center [NCGC]
U.S. Environmental Protection Agency [EPA]
National Institutes of Environmental Health Sciences [NIEHS]
National Toxicology Program [NTP]
U.S. Food and Drug Administration [FDA]
Estrogen receptor (ER), a member of the nuclear hormone receptor plays an important role in development, metabolic homeostasis and reproduction. Two subtypes of ER, ER-alpha and ER-beta, have similar expression patterns with some uniqueness in both types. Endocrine disrupting chemicals (EDCs) and their interactions with steroid hormone receptors like ER causes disruption of normal endocrine function. Therefore, it is important to understand the effect of environmental chemicals in ER signaling pathway. For identifying ER antagonists, VM7Luc4E2 cell line was used to screen against Tox21 compound libraries.
VM7Luc4E2 cell line (provided by Denison MS, University of California) endogenously express full-length ER-alpha and is stably transfected with a plasmid containing four estrogen responsive elements (ERE) upstream of a luciferase reporter gene. The current screening for identification of ER-alpha inhibitors against Tox21 compound libraries used lower concentration (0.1 nM) of 17beta-Estradiol as a stimulator. The cytotoxicity of the Tox21 compound libraries against VM7Luc4E2 cell line was tested by measuring live-cell protease activity using CellTiter-Fluor assay in the same wells.
Tox21 Assay Protocol Summary:
VM7Luc4E2 cells were cultured in phenol red free assay medium containing 10% charcoal stripped FBS for 5 days prior to the assay. The cells were dispensed at 4,000 cells/well in 4 uL of assay medium into white wall/solid-bottom 1536-well plates (Corning Life Sciences, Corning, NY) using a Multidrop Combi (ThermoFisher Scientific, Waltham, MA) dispenser. After the assay plates were incubated at 37C and 5% CO2 for 24 hr, 23 nL of compounds dissolved in DMSO, positive controls or DMSO only was transferred to the assay plates by a Pintool station (Kalypsys, San Diego, CA). The transfer of compounds was followed by the addition of 1 uL of 0.1 nM (final concentration) agonist (17beta-Estradiol)/assay medium using a Flying Reagent Dispenser (FRD, Aurora Discovery, San Diego, CA). The plates were incubated at 37C and 5% CO2 for 22 hr. For cytotoxicity assay, 1 uL of CellTiter-Fluor reagent (Promega Corporation, Madison, WI) was added to each well using the FRD and after 30 min incubation at 37C and 5% CO2, The fluorescence intensity was measured using ViewLux plate reader (PerkinElmer, Shelton, CT).
For `CCN(CC)CCNC(=O)c1ccc(N)cc1`, the Potency entry is “inactive”.

For the molecule `COc1ccc(N)c(OC)c1`, the Potency result was “inactive”. As for `Oc1ccc(Cc2ccccc2O)cc1`, the entry is “inactive”; as for `C=CC(C)(C)C`, “inactive”; as for `CN1Cc2c(N)cccc2C(c2ccccc2)C1` (stereo not given), “inactive”. The result for `CC(C)=CCC/C(C)=C/C=O` reads “inactive”; that for `OC[C@H]1O[C@@H](Oc2ccc(O)cc2)[C@H](O)[C@@H](O)[C@@H]1O`, “inactive”. The result for `O=Cc1ccc(CO)o1` reads “inactive”; that for `CCc1cccc(CC)c1N`, “inactive”. For the molecule `Cc1cccc(C)c1[N+](=O)[O-]`, the Potency entry is “inactive”. The result for `CC(C)c1ccc(C(C)C)cc1` reads “inactive”. The result for `O=C(O)Cc1c[nH]c2ccccc12` reads “inactive”; that for `CCCCCCCCO`, “inactive”; that for `CC(C)(CO)CO`, “inactive”. As for `C=C1C[C@]23C[C@@]1(O)CC[C@H]2[C@@]12C=C[C@H](O)[C@@](C)(C(=O)O1)[C@H]2[C@@H]3C(=O)O`, the entry is “inactive”. As to `CC(=O)c1nccs1`, the Potency entry was “inactive”. The result for `O=C(c1ccccc1)c1ccc(O)c(O)c1O` reads “inactive”; that for `CC/C(C)=N/O`, “inactive”. For the molecule `CCOC(=O)CC(=O)OCC`, the Potency result was “inactive”.

Take `Cc1ccc(C)c(S(=O)(=O)O)c1`: the Potency entry is “inactive”. As for `CCCCCCCC(=O)O`, the Potency entry was “inactive”. For the molecule `O=C(NCC1CCCCN1)c1cc(OCC(F)(F)F)ccc1OCC(F)(F)F` (stereo not given), the Potency entry was “inactive”. Regarding `O=C1CCCCCCCCCCC1`, the Potency result is “inactive”.

As to `C1CCCNCC1`, the Potency entry is “inactive”. As for `COc1ccccc1[N+](=O)[O-]`, the entry is “inactive”. Consider `CC(CN1c2ccccc2Sc2ccccc21)N(C)C` (stereo not given), for which the Potency result is “inactive”. In the case of `O=C1OC(=O)c2c(Cl)c(Cl)c(Cl)c(Cl)c21`, the Potency result is “inactive”.

As for `Cc1ccc([N+](=O)[O-])cc1N`, the Potency entry is “inactive”. In the case of `COC(=O)CCCCC(=O)OC`, the Potency entry is “inactive”.

Regarding `CC(=O)C(C)C`, the Potency result was “inactive”. As for `CC(C=O)Cc1ccc(C(C)(C)C)cc1` (stereo not given), the entry is “inactive”; as for `NCCNCCNCCN`, “inactive”; as for `Cc1cc(C)cc(O)c1`, “inactive”. As for `COc1c2ccoc2cc2oc(=O)ccc12`, the entry is “inactive”. With `O=C1C(N(CO)C(=O)NCO)N(CO)C(=O)N1CO` (stereo not given), the Potency result was “inactive”.

As for `CCCCCNCCCCC`, the Potency entry was “inactive”. As for `CC(=O)OCCC(C)C`, the entry is “inactive”; as for `O=[N+]([O-])c1ccccc1C(F)(F)F`, “inactive”; as for `CC/C=C(\C(=O)N[C@@H]1C(=O)N2C(C(=O)OCOC(=O)C(C)(C)C)=C(COC(N)=O)CS[C@H]12)c1csc(N)n1`, “inactive”. For the molecule `Cc1ccncc1`, the Potency result was “inactive”.
